Source: PubChem
ssDAF12 agonist: S. stercoralis DAF-12 activation, primary screen. HEK293 ssDAF-12/GRIP1 lit1-tk-luc reporter, luminescence; % of 3 µM dafachronic acid response. activation, % at 6.8 µM. actives 1% (n = 370,000). AID 652126;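 active means activation above the mean over all tested compounds plus 3 SD, cut at about 0.9% in these data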;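 further: 0% = DMSO-only wells and 100% = 3 µM delta7-dafachronic acid wells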
hcDAF-12 act: activates DAF-12 receptor from parasite H. contortus; HEK293 hcDAF-12 lit1-tk-luc reporter, luminescence; 0% DMSO, 100% Δ7-dafachronic acid; activation, % at 6.8 µM; actives 1.4% (n = 370,000);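 active means activation above the mean of all tested compounds plus 3 SD, cut at about 5.5% in these data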;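 further: 100% = response to 3 µM Δ7-dafachronic acid high control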
hgDAF-12 ag: activates the H. glycines DAF-12 receptor ligand-binding domain; AID 687014; HEK293 GAL4-hgDAF12 UAS-luciferase reporter, agonist luminescence; normalized to butyrate control; actives 1.8% (n = 370,000); activation, % at 6.8 µM;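 active means activation above a cutoff set at the mean of all screened compounds plus 3 SD, cut at about 10% in these data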;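 further: 0% = DMSO wells and 100% = sodium butyrate wells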
DAX1 inh-1: inhibits human nuclear receptor DAX1; inhibition, % at 6.75 µM; P51843; AID 504766; HEK293 Gal4-DAX1 luciferase reporter, luminescence; actives 0.99% (n = 340,000);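 active means inhibition above the mean over all tested compounds plus 3 SD, cut at about 4.2% in these data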;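 further: 0% = DAX1-transfected cells with DMSO and 100% = empty-vector control cells with DMSO; inhibition shows as a rise in luminescence from relieved DAX1 repression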
Target sequence (P51843 207-470 limits assumed): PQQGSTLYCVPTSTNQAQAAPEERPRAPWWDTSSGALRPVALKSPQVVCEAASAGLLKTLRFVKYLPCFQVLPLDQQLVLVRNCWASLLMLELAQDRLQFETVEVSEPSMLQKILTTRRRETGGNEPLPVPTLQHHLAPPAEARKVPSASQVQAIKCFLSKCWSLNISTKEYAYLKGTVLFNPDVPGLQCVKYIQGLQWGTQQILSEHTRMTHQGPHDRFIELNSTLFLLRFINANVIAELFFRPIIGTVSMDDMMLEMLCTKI
DAX1 inh-2: inhibitors of DAX1 repression of SF-1 activated StAR promoter; HEK293T StAR-luciferase reporter, SF-1/DAX-1 repression relief; inhibition, % at 6.8 µM; actives 1.1% (n = 370,000); AID 652010;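 active means inhibition above the mean over all tested compounds plus 3 SD, cut at about 3.6% in these data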;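 further: 0% = DAX-1 cells with DMSO and 100% = cells lacking DAX-1 with DMSO; higher inhibition means more luminescence from relief of DAX-1 repression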
hgDAF12 conf: hgDAF-12 agonism, confirmation assay; HEK293 GAL4-hgDAF12 luciferase reporter, agonist mode; percent of butyrate response; shares compounds with hgDAF-12 ag; actives 80% (n = 3,300); activation, % at 6.8 µM; AID 743050;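 active means mean activation over triplicate wells above the hit cutoff derived from the earlier primary screen, cut at about 11% in these data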;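 further: 0% = DMSO low control and 100% = 2 mM sodium butyrate high control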
LXRb DAF12 ctr: counter-screen for DAF-12 agonists: agonists of human LXR-beta; shares compounds with hgDAF-12 ag; HEK293 Gal4-LXR luciferase reporter, 24 h; activation, % at 6.8 µM; 3,300 tested, under 10 active;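 active means mean activation of the triplicate above a set limit carried over from the primary screen, none filed active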
* = called active by the depositor; / = no result given. Rows were chosen to be rich in hits. Some 4.1% of all compounds tested hit in one or more screens of this group.

SMILES	ssDAF12 agonist	hcDAF-12 act	hgDAF-12 ag	DAX1 inh-1	DAX1 inh-2	hgDAF12 conf	LXRb DAF12 ctr
CCn1c(SCC(=O)NN=Cc2cc(OC)ccc2OC)nnc1-c1ccc(OC)cc1	-2	-3	-2	/	-1	/	/
COC(=O)[C@]1(CNS(=O)(=O)C2CC2)CC(=O)N(C)[C@@H]1c1ccccc1	-2	-1	-2	/	-1	/	/
CNc1cncc(-c2c(OC)cccc2OC)n1	-1	0	0	/	0	/	/
COc1ccc2c(CC(=O)Nc3ncc(C)s3)coc2c1	0	4	18*	2	2	18*	1
c1ccc(CCSc2nccn2-c2ccccc2)cc1	0	5.8*	14*	2	2	14*	1
COc1ccc(N2C(=O)C3CC(C)=C(C)CC3C2=O)c(OC)c1 (stereo not given)	-1	0	1	-1	0	/	/
COC(=O)c1ccccc1CC1Cc2cc3c(cc2C1=O)CCC3 (stereo not given)	1.9*	2	14*	3	4.3*	13*	1
Clc1ccc(-c2nnc(-c3ccccc3)o2)c(Cl)c1	0	5	16*	1	4.0*	16*	1
O=C(Nc1ccc(Cl)cc1)c1ccc2c(c1)OCO2	0	5.6*	13*	3	3	20*	1
O=C(NC(=S)Nc1ccccc1)c1cccs1	1	4	15*	4.5*	1	17*	0
CC(C)c1cc(C(=O)Nc2cc(Br)ccc2O)no1	-1	1	9	0	1	/	/
O=C(Nc1ccc(Cl)cc1Cl)C1=Cc2ccccc2OC1	0	5	14*	3	3	18*	1
Nc1[nH]n(-c2ccccc2)c(=O)c1N=Nc1ccc2c(c1)OCO2	-2	-1	3	0	1	/	/
COc1cccc(NC(=O)CSc2nc3ccccc3nc2N2CCOCC2)c1	-1	-4	-2	1	0	/	/
CCC(CC)c1nnc(NC(=O)C2COc3ccccc3O2)s1 (stereo not given)	-1	3	14*	2	2	6	1
CNC(=O)CC1C(=O)N(c2ccc(Cl)cc2)C(=S)N1NC(=O)c1cccc(F)c1 (stereo not given)	0	0	3	0	0	/	/
C/C(N)=C(/C#N)C(=O)CSc1nnc(-c2ccc3c(c2)OCO3)o1	1.0*	6.0*	19*	2	5.9*	12*	1
O=c1sc2ccccc2n1CCOc1ccccc1	0	5.6*	15*	2	3	12*	1
Cc1cc(SCC(=O)NCCC2=CCCCC2)nc2ccccc12	-1	1	0	-1	0	/	/
Cc1ccc(C(=O)OCC(=O)Nc2ccccc2)cc1NC(=O)c1ccco1	0	2	5	-1	1	/	/
CCN(C[C@H]1N[C@@](Cc2ccccc2)(C(=O)OC)[C@H]2C(=O)N(C)C(=O)[C@@H]12)C(=O)Nc1ccccc1	-1	-2	-1	2	0	/	/
COCCOC(=O)N1CCCCC1c1cc(C(=O)NCc2ccc(Cl)c(Cl)c2)no1 (stereo not given)	-1	-2	-1	/	-2	/	/
O=C(c1ccc2nc(Cc3ccccc3F)oc2c1)N1CCCC1	0	5	15*	2	3	14*	0
CCOC(=O)C1=NNC2(c3ccc(C)cc3)C(=O)N(c3ccc(Cl)cc3)C(=O)C12 (stereo not given)	-2	0	-2	0	-1	/	/
O=C(Cc1ccccc1)N/N=C/c1ccc2c(c1)OCO2	-1	4	16*	/	1	12*	0
SMILES	ssDAF12 agonist	hcDAF-12 act	hgDAF-12 ag	DAX1 inh-1	DAX1 inh-2	hgDAF12 conf	LXRb DAF12 ctr
O=C(Nc1ccccc1)c1cc(C2CCCN(C(=O)c3cccs3)C2)on1 (stereo not given)	-1	3	14*	/	3	13*	0
Cc1ccc(N=c2oc3cc(O)ccc3cc2C(N)=O)cc1	-1	5	18*	0	2	5	0
CCOc1ccc(OCc2cccc(C(=O)N/N=C/c3cccnc3)c2)cc1	0	4	15*	-6	3.7*	19*	1
O=C(NC1CCCCC1)C(c1ccncc1)N(C(=O)c1csnn1)c1ccccc1F (stereo not given)	-1	-2	0	-1	0	/	/
COC(=O)[C@]12C[C@H](CC(=O)NCc3ccc(C)o3)C(=O)N(Cc3cccc4ccccc34)C1=C[C@H](C(C)C)O[C@@H]2C1CC1	-1	0	0	/	-2	/	/
O=C(O)c1ccc(/C=C/c2ccc3cccc(O)c3n2)cc1	0	3	15*	1	3	11*	0
COc1ccc(-c2nnc(SCC(=O)c3ccc[nH]3)o2)cc1	1	5	14*	0	3	15*	1
C#CCN1CC(COCCCC)Oc2cccc(Oc3ccc(C(C)(C)C)c(C)c3)c2S1(=O)=O (stereo not given)	-1	-2	-1	/	0	/	/
CC1=Nc2ccccc2N=C(NC(=O)c2ccccc2)C1c1ccc(Cl)cc1 (stereo not given)	0	0	18*	1	2	-3	0
COc1ccc(NC(=O)NCc2ccc3c(c2)OCO3)cc1	-1	-3	2	-1	0	/	/
Cc1ccc(C(=O)N/N=C2\CCc3ccccc32)c(C)c1	0	0	15*	2	2	14*	1
O=C(NN=C1CCCC1)c1cccc(O)c1	1	3	14*	1	3	2	0
CC1CCC(NC(=O)c2ccc(CNc3c(NC4CCCCC4)c(=O)c3=O)cc2)CC1 (stereo not given)	0	0	5	0	1	/	/
Fc1ccc(-c2nc3ccccc3[nH]2)cc1	-1	3	18*	1	3	12*	1
Cc1ccc2occ(/C=N/NC(=O)c3ccc(Cl)cc3)c(=O)c2c1	-1	-1	4	0	0	/	/
COCc1cc(N2CCN(C(=O)OC(C)(C)C)C[C@H]2C)ccc1N1CCN(Cc2ccccc2)[C@H](C)C1	-1	-2	0	/	-1	/	/
Cc1cc(C)n2c(SCc3cccs3)nnc2n1	-1	-1	-1	0	1	/	/
CCOC(=O)N1CCN(C(=O)c2ccc3nc(N4CCCCC4)sc3c2)CC1	-1	-1	1	0	0	/	/
Cc1nn(C(=O)c2cccs2)c(N)c1-c1ccccc1	-1	5	15*	3	3.7*	17*	0
COc1cccc(C(=O)NC(=O)Nc2cc(C)[nH]n2)c1	0	4	15*	8.1*	3	14*	1
COc1ccccc1-c1cc(NC(C)=O)c2ncc(-c3cccc(C(C)=O)c3)n2c1	0	-2	1	/	0	/	/
Cn1ccs/c1=N\C(=O)Nc1cccc(Cl)c1	0	2	16*	1	3	11*	1
C#CC1(NC(=S)Nc2cccc(OC)c2)CCCCC1	0	2	15*	2	1	1	0
O=C(COc1ccc(F)cc1)c1ccc2c(c1)CCCC2	0	2	14*	1	2	13*	1
Cc1ccc2c(C(=O)CN3CCCCC3CCO)c(C)[nH]c2c1 (stereo not given)	0	-1	0	1	0	/	/
